Source: PubChem (National Center for Advancing Translational Sciences (NCATS))
HTT cytoprotect = Huntington cell model cytoprotection by ATP luminescence | Potency, µM (series often up to 56.4 µM), for inactives: cytoprotection (ATP increase), usual class: activators | 230,000 compounds, 0.14% hits | PC12 HTT-Q103 induced, cytoprotection, ATP luminescence, 40 h; further: % of control where 0% means no effect; nearly all actives have a fitted effect of over 45% in size
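PC12 cells stably carrying ecdysone-inducible Htt exon 1 (Q103)–GFP were induced with 100 nM tebufenozide (final) alongside library compounds in a dose series. Cytoprotection was scored as retained ATP by ATPlite luminescence.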
Tau fibril ThT = tau fibrillization inhibition (ThT binding) | P10636 | recombinant tau K18 P301L, heparin-induced fibrillization, ThT fluorescence | Potency, µM (highest dose often 57.4 µM), without a hit: at the highest dose activity, negative = inhibition, usual class: inhibitors | 270,000 compounds, 2.1% hits | AID 1460; further: on the % scale 0 is the no-effect control and ±100 the full control effect; nearly all actives have a fitted effect of over 55% in size
Target sequence (P10636 561-689 P618L limits assumed): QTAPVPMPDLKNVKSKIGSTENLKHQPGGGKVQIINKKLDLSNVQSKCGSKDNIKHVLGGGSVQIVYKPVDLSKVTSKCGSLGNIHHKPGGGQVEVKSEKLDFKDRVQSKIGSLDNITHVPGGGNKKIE
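Heparin-induced (20 uM) aggregation of recombinant human K18 P301L tau, 15 uM unlabeled with 0.24 uM labeled, pH 7 acetate buffer, 6 hr at 37 C with compound. Fibrils quantified by 30 uM ThT fluorescence after 1 hr ambient incubation.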
Tau fibril FP = tau fibrillization inhibition (FP) | Potency, µM (series often up to 57.7 µM), without a hit: at the top dose activity, negative = inhibition, usual class: inhibitors | P10636 | 280,000 compounds, 0.39% hits | K18 P301L tau heparin fibrillization, Alexa594 FP, 6 h; further: on the % scale 0 is the no-effect control and ±100 the full control effect; nearly all actives have a fitted effect of over 55% in size
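Steps: dispense K18 P301L tau (15 uM plus 0.24 uM Alexa 594 tracer, final) in pH 7 sodium acetate; add compound; add heparin (20 uM final); incubate 6 hr, 37 C; add ThT (30 uM final); after 1 hr ambient, read FP.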
Tau fluor cs = counter-screen for tau fibril formation inhibitors. tau K18 P301L Alexa594 fluorescence, heparin fibrillization. Potency, µM (series often up to 57.7 µM), for inactives: top-dose activity change, negative = decrease. 280,000 compounds, 0.93% hits; further: on the % scale 0 is the no-effect control and ±100 the full control effect; nearly all actives have a fitted effect of over 55% in size
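Human tau K18 P301L (15 uM unlabeled, 0.24 uM Alexa 594-labeled) in 100 mM sodium acetate pH 7 with 20 uM heparin, 6 hr at 37 C. ThT 30 uM added, 1 hr ambient; Alexa 594 FP and total fluorescence read at 555/632 nm.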
HttQ103 aggreg = inhibitors of mutant huntingtin aggregate formation in PC12 cells. AID 1688. 220,000 compounds, 1.1% hits. PC12 HttQ103-GFP aggregates, Acumen cytometry, 40 h. Potency, µM (titrated, usually from 46.1 µM), inactives show top-dose activity change, negative = inhibition, actives largely listed as inhibitors; further: on the % scale 0 is the no-effect control and ±100 the full control effect; nearly all actives have a fitted effect of over 60% in size
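Quantitative HTS on tebufenozide-induced (100 nM) PC12 cells stably expressing polyQ103 Huntingtin exon 1–GFP. Reduction of bright GFP aggregates, detected by laser scanning cytometry after lysis, identified actives across the titration.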
Starred values were filed as active, the others as inactive; ? = inconclusive; / = not tested or not shown; [ ] = remark or other dose. Most compounds without a hit are left out; they make up all but 3.7% or so of the library. The call rests on the fitted dose curve; in most records, active means well fitted curve in the direction sought with a large enough effect; inconclusive means small, poorly fitted or top-dose-only effect, or another doubt; inactive means no such curve, though single readings can be large; an effect the other way counts as inactive or inconclusive. Potency means the concentration at half of the fitted maximal effect.

SMILES	HTT cytoprotect	Tau fibril ThT	Tau fibril FP	Tau fluor cs	HttQ103 aggreg
CCCN1CC[C@@H]2c3cc(O)ccc3CC[C@H]21	16%[1.9 µM]	/	/	/	/
COc1ccc(-n2c(=S)[nH]c3c(sc(=S)n3-c3ccccc3)c2=O)c(OC)c1	-38%	32µM*	?	-18%	1%
CN1C(=O)NC(=O)/C(=C\C=C\c2ccccc2[N+](=O)[O-])C1=O	-8%	25µM*	?	-22%	?
CS(=O)(=O)O[C@H]1CN2CCC1CC2	-7%[10 µM]	/	/	/	/
CCCCN1C(=O)NC(=O)/C(=C/c2cnc(SC)nc2)C1=O	11%	?	-13%	-18%	20%
Cc1ccc(CN2CCN(Cc3ccccc3)CC2)cc1	21%[10 µM]	-6%	-4%	-8%	19%[9.22 µM]
Nc1ccc(Br)cc1C(=O)c1ccccc1	-24%	-11%	-5%	?	-3%
O=c1[nH]c(=O)n(Cc2ccco2)c(O)c1/C=N/N1CCCCCC1	-1%[10 µM]	1%	5%	2%	-2%
CSc1ncc(/C=C2/C(=O)NC(=O)N(c3ccc(C(C)C)cc3)C2=O)cn1	-19%[10 µM]	25µM*	?	-18%	?
COc1ccc2c(c[n+](C)c3c4cc5c(cc4ccc23)OCO5)c1OC	-199%	13µM*	?	16µM*[quencher]	/
CCN(CC)C(=O)N[C@@H]1C=C2c3cccc4[nH]cc(c34)C[C@@H]2N(C)C1	26%[1.9 µM]	/	/	/	/
CN1CCN(c2ccc(/C=C3\C(=O)NC(=S)N(c4cccc(Br)c4)C3=O)o2)CC1	/	16µM*	-14%	-19%	?
COC(=O)c1c(C)ccc2c(O)c3c(cc12)C(=O)c1c2c(cc(O)c1C3=O)[C@@]1(C)O[C@@](C)(O2)[C@@H](O)[C@H](N(C)C)[C@H]1O	-8%[10 µM]	/	/	/	/
COc1ccc(CN2C(=O)CC(=O)NC2=O)cc1	0%	25µM*	?	-14%	9%
N#C/C(=C\c1ccc(O)c(O)c1)C(=O)NCCCNC(=O)/C(C#N)=C/c1ccc(O)c(O)c1	-5%[1.9 µM]	10µM*	8%	?	/
Cc1ccc2c(c1)CC1(CN2C)C(=O)NC(=O)N(C(C)C)C1=O (stereo unspecified)	-16%[0.074 µM]	?	?	-8%	9%
Cc1ccc(OCC(=O)N/N=C\c2ccc(O)c([N+](=O)[O-])c2)c([N+](=O)[O-])c1	-70%	13µM*	6%	-22%	-8%
C=CCN1C(=O)NC(=O)/C(=C/C=C/c2ccccc2)C1=O	-34%	28µM*	?	-20%	-4%
NS(=O)(=O)C[C-]1C=C[CH]([Sb-]([Cl])([Cl])([Cl])([Cl])[Cl])C=C1.c1ccncc1 (stereo unspecified)	-3%[10 µM]	/	/	/	/
CC(C)(C)c1cc(C#N)cc(Br)c1OP(=O)(Oc1c(Br)cc(C#N)cc1C(C)(C)C)c1ccccc1	-2%[10 µM]	/	/	/	/
O=C1NC(=O)N(c2ccc(Cl)cc2)C(=O)/C1=C\c1ccc(Sc2nc3ccccc3[nH]2)o1	/	14µM*	?	-26%	6%
COc1ccc2[nH]cc(CCN)c2c1	-24%	?	4%	0%	-1%
Cc1ccc2c(c1)CC1(CN2C)C(=O)NC(=O)N(CCC2=CCCCC2)C1=O (stereo unspecified)	-6%	25µM*	?	-26%	7%
CCCCCSc1cc(OC)c(CCN)cc1OC	-28%	?	?	-14%	5%
Cc1cccc(N2C(=O)/C(=C/c3ccc(CN(CCC#N)S(C)(=O)=O)o3)C(=O)NC2=S)c1	-6%	25µM*	?	-21%	7%
O=C(CNC(=O)c1ccc(Br)cc1)NCC(=O)OCC(=O)c1ccc([N+](=O)[O-])cc1	-8%[10 µM]	28µM*	?	-25%	3%
Nc1ccc(C2(c3ccc(N)cc3)c3ccccc3-c3ccccc32)cc1	-14%[10 µM]	?	?	14µM*[quencher]	-8%
Nc1ccc2ccccc2c1	-52%	/	/	/	/
N#CC(C#N)=NNc1ccc(S(N)(=O)=O)cc1	0%[10 µM]	10µM*	-9%	-27%	-13%[9.22 µM]
O=C1C(=O)c2cccc3cccc1c23	/	0%	10%	-1%	-8%
